Reference: PubChem BioAssay (NCI)
This is part of a sample that, as a whole, favours compounds with a hit. Of some 83,000 tested, about 20% had one in any assay.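 Testing used 96-well plates and a 48-hour single-concentration exposure. Example: -40 means 40% of the starting cells died.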 A number with no mark means an inactive call. Active and inactive are the calls of the source. The calls were made as follows: active = growth percent below 10; inactive = the rest.

Experiments:
Experiment in all cases: NCI-60 one-dose screen, 48 h (100 = growth as untreated, 0 = no growth, -100 = all killed)
SR leukemia = details: 10 µM unless noted
RPMI-8226 leukemia = details: 10 µM unless noted
OVCAR-8 ovarian = details: 10 µM unless noted
OVCAR-5 ovarian = details: 10 µM unless noted
SK-OV-3 ovarian = details: 10 µM unless noted
IGROV1 ovarian = details: 10 µM unless noted
OVCAR-3 ovarian = details: 10 µM unless noted
HS 578T breast = details: 10 µM
NCI/ADR-RES ovarian = details: 10 µM unless noted
T-47D breast = details: 10 µM unless noted
MDA-MB-435 melanoma = details: 10 µM unless noted
SW-620 colon = details: 10 µM unless noted
MCF7 breast = details: 10 µM unless noted
HCT-116 colon = details: 10 µM unless noted
HCC-2998 colon = details: 10 µM unless noted
KM12 colon = details: 10 µM unless noted
OVCAR-4 ovarian = details: 10 µM unless noted
BT-549 breast = details: 10 µM unless noted

SMILES	growth (SR leukemia)	growth (RPMI-8226 leukemia)	growth (OVCAR-8 ovarian)	growth (OVCAR-5 ovarian)	growth (SK-OV-3 ovarian)	growth (IGROV1 ovarian)	growth (OVCAR-3 ovarian)	growth (HS 578T breast)	growth (NCI/ADR-RES ovarian)	growth (T-47D breast)	growth (MDA-MB-435 melanoma)	growth (SW-620 colon)	growth (MCF7 breast)	growth (HCT-116 colon)	growth (HCC-2998 colon)	growth (KM12 colon)	growth (OVCAR-4 ovarian)	growth (BT-549 breast)
CC(C)(C)CC(C)(C)NCc1cc(C(C)(C)C)cc(CNC(C)(C)CC(C)(C)C)c1O	1.23% (active)	8.02% (active)	86.4%	68.6%	81.3%	61.1%	79.2%	67.6%	55%	14.5%	81.5%	75.3%	31.6%	26.1%	31.1%	75%		
CCN(CC)c1ccc2nc3c4ccccc4c(=O)cc-3n(-c3ccccc3)c2c1	-5.63% (active)	6.27% (active)	7.52% (active)	10.7%	3.71% (active)		-52.6% (active)	-17.8% (active)	-7.19% (active)	-7.93% (active)	-36.3% (active)	7.92% (active)	-7.24% (active)		-6.62% (active)	-5.68% (active)	6.28% (active)	-21.7% (active)
CCOC(=O)c1ccc(N(CCC(=O)O)C(C)=O)cc1	129%	110%	104%	102%	114%	103%	120%	114%	109%	112%	122%	106%	99.9%		113%	117%		94.9%
C/C(CC(=O)NNc1ccc([N+](=O)[O-])cc1)=N\Nc1ccc([N+](=O)[O-])cc1	46.9%	72.1%	81.3%	48.8%	90.6%	78.3%	73.7%	86.2%	49.7%	50%	35.4%	48.6%		47.3%	74.5%	25.4%		99.6%
CC(=O)N(C)c1ccc(Nc2cc(C)[nH]c3ccc4ncnc4c23)cc1	11.1%	56.2%		63.5%	74.3%	1.11% (active)	76.3%	75.1%	101%	47.5%	81.3%	45.5%	28.3%	19.2%	26.9%	67.6%	77.9%	61.6%
O=C1c2ccccc2C2N1CCC1CCc3ccccc3N12 (stereo not given)	114%	105%	101%	92%	109%	99.8%	115%	99.8%	103%	107%	110%	102%	96.4%		110%	108%		88.1%
CC1C2CCC(C2)C1COCCOCCO (stereo not given)	105%	108%	102%	107%	110%	113%	112%	110%	104%		110%	101%	105%	108%	105%	110%		104%
CN1CCN(Cc2ccc(NC(=O)c3cncc(C#Cc4cnc5cccnn45)c3)cc2C(F)(F)F)CC1	5.44% (active)	-20.1% (active)		12.7%	7.64% (active)	5.12% (active)	1.49% (active)	-17.3% (active)	18.3%	30.7%	1.81% (active)	-3.38% (active)	3.61% (active)	3.88% (active)	9.55% (active)	-12.3% (active)	-21.7% (active)	6.96% (active)
c1ccc2c(Cc3csc4ccccc34)csc2c1	50%	94.8%	101%	101%	77.7%		92.5%	104%	81.9%	78.9%	-9.16% (active)	62.6%	68.4%	78%	85.3%	75.8%	88.3%	92.2%
CCCCN(CCCC)CCC(O)c1cc2ccc(C(F)(F)F)cc2c2cc(C(F)(F)F)ccc12 (stereo not given)	-36.8% (active)	-9.02% (active)	48.6%	74.9%	74.2%	40.3%	30.2%	58%	59.8%	52.1%	54.2%	40.4%	6.74% (active)	30.5%	-34.8% (active)	12.9%		91.3%
CCOC(C)(c1ccc(Cl)cc1)C1CCNCC1 (stereo not given)	88.1%	114%	100%	102%	96.1%	115%	110%	92.7%	92.5%	91.7%	109%	79%	94.8%	97.8%		98.2%		99.5%
Cc1c(-c2ccc(-c3ccccc3F)cc2)nc2ccc(F)cc2c1C(=O)O	23.4%	23.3%		34.8%	65.1%	44.6%	55.9%	67%	49.6%	59.2%	34.9%	38.9%	28.4%	21%	37.7%	35.2%	75.1%	45.5%
N#Cc1ccc(NC(=O)Nc2nc3ccc(OC(F)(F)F)cc3s2)cc1	-38.4% (active)	-9.16% (active)	8.91% (active)	16%	0.444% (active)	13.2%	28.9%	-0.817% (active)	-13.8% (active)	-10.3% (active)	-25.6% (active)	13.6%		-3.77% (active)	-5.67% (active)	10.5%		
O=C(O)C1[S][Sb]([CH](C(=O)O)[CH](C(=O)O)[Sb]2[S]C(C(=O)O)C(C(=O)O)[S]2)[S]C1C(=O)O (stereo not given)	50.2%	91.9%	96.2%	118%	103%	87.8%	95.7%	101%	104%	86.8%	116%	103%	67.9%	100%	108%	100%		63.8%
Cc1ccc(N2C3c4ccccc4N(S(=O)(=O)c4ccc(C)cc4)C2c2ccccc2N3S(=O)(=O)c2ccc(C)cc2)cc1	96%	93.1%		105%	106%	107%	107%	99.5%		93.2%	99.9%	96.6%	88.5%	121%	115%	95.4%	93.9%	115%
c1ccc(C(Nc2ccccn2)(c2ccccc2)c2ccccc2)cc1	97%		70.4%	77.6%	67.5%	88.7%	82%	93.4%	63.3%	72.7%	96.5%	84.4%	62.4%	65.7%	82.6%	71.9%	79.9%	99.2%
COc1cc2c(cc1C)NC(=O)/C2=C\c1c[nH]c2ccccc12	46.4%		69.3%	75.3%	97.4%	-6.11% (active)	65.9%	75.2%	77%	65.8%	68.8%	101%	59.2%	78.5%	109%	24.3%	64.8%	94.6%
CCOC(=O)c1ccc(NCCC(=O)O)cc1	103%	115%		110%	113%	112%	138%	104%	113%	101%	116%	110%	92.4%	111%	103%	110%		110%
C=CCOc1c(Br)cc(Br)cc1Br	34.8%	38.7%		76.2%	64.9%	30%		42.2%	63.7%	65.1%	27.2%	76.1%	40.5%	54.5%	95.1%	84.8%	63.4%	67.4%
Cc1cc(C)c(C#N)c(SCC(=O)c2sc3c(C#N)c(C)cc(C)[n+]3c2[O-])n1	5.47% (active)	43.1%		41.6%	14.7%	9.29% (active)	-15.9% (active)	21.8%	12%	38.1%	-59.2% (active)	20.3%	13.4%	16.8%	15.8%	16.4%	66.9%	30.4%
CC(C)c1ccc(Cn2ccc3c4c(N)nc(NC5CC5)nc4ccc32)cc1	-45.8% (active)	-54.7% (active)		-85.9% (active)	-87.2% (active)	-87.4% (active)	-87.6% (active)	-57.1% (active)	-74.4% (active)	-54.8% (active)	-97% (active)	-82.6% (active)	-82% (active)	-82.8% (active)	-78.6% (active)	-79.2% (active)	-37.4% (active)	-71.2% (active)
COC1=CC(c2ccc[nH]2)=N/C1=C\c1[nH]c(C)c(C(=O)CCCCCCCCC(=O)O[C@H]2CC[C@H]3C4CCc5cc(O)ccc5C4CC[C@]23C)c1C (stereo not given in full)	-14.6% (active)		12.2%	52.1%	49.2%	22.7%	13.7%	10.7%	68.3%	29.8%	14.3%	6.58% (active)	24.1%	7.77% (active)		17.5%	49.7%	38.3%
Cc1ccc2cc3c(NC(=O)c4cccnc4)nn(C)c3nc2c1	95.8%		94.6%	102%	94.2%	80.6%	91.1%	96%	95%	69.6%	95.5%	92.5%	81.6%	86.2%	91%	85.6%	97.1%	97.4%
CCCCc1n(Cc2ccc3ccccc3n2)cc[n+]1Cc1ccc2ccccc2n1	6.57% (active)		15%	25.2%	24.4%	17.8%	9.83% (active)	41.5%	97.9%	6.69% (active)	7.37% (active)	22.1%	7.29% (active)	9.88% (active)	18.5%	5.78% (active)	14%	2.91% (active)
CC(C)N1CCN(c2ccncc2S(=O)(=O)N2CCN(C)CC2)CC1	93.5%	102%		96.9%	103%	119%	110%			96.2%	101%	105%	94.1%	100%	106%	99.1%	96.1%	107%
COc1cc(NC(C)CCCN)c2ncccc2c1Sc1ccc(Cl)cc1 (stereo not given)	-35.2% (active)	-8.1% (active)		77.8%	94.7%	38.9%	58.6%	58.9%	91.6%	58.7%	55.7%	-69.1% (active)	26%	23.9%	12.3%	34.4%		90.9%
Oc1[nH]c2ccc(Cl)cc2c1/C=c1/ccc2c(c1)N=C(c1ccc(F)cc1)N=2	8.49% (active)	69.2%		103%	87.4%	5.76% (active)	72%	68.1%	44.3%	62.6%	-44% (active)	19.3%	10.6%	9.48% (active)	74%	48.6%	79.4%	27.8%
O=C1Nc2ccccc2/C1=C/c1c[nH]c2ccccc12	77.5%		84.9%	105%	95.7%	2.73% (active)	93.5%	67.6%	89.6%	68.3%	92.3%	100%	63.2%	79.2%	98.6%	23.1%	71.7%	73.5%
